B1: TCTC (dsDNA)
DNA 1: GCTATCTAGTGCTCAGTACGCACTGTCTCAGGAAACTTCTGGCAGGACCAGGTCATGAGATCGGAAGAGCACACGTCTGAACTCCAGTCA
DNA 2: TGACTGGAGTTCAGACGTGTGCTCTTCCGATCTCATGACCTGGTCCTGCCAGAAGTTTCCTGAGACAGTGCGTACTGAGCACTAGATAGC
RNA: AAUUUCUACUCUUGUAGAUAGGAAACUUCUGGCAGGACC
B2: TTAC (dsDNA)
DNA 1: GCTATCTAGTGCTCAGTACGCACTGTTACAGGAAACTTCTGGCAGGACCAGGTCATGAGATCGGAAGAGCACACGTCTGAACTCCAGTCA
DNA 2: TGACTGGAGTTCAGACGTGTGCTCTTCCGATCTCATGACCTGGTCCTGCCAGAAGTTTCCTGTAACAGTGCGTACTGAGCACTAGATAGC
RNA: AAUUUCUACUCUUGUAGAUAGGAAACUUCUGGCAGGACC
B3: TTCA (dsDNA)
DNA 1: GCTATCTAGTGCTCAGTACGCACTGTTCAAGGAAACTTCTGGCAGGACCAGGTCATGAGATCGGAAGAGCACACGTCTGAACTCCAGTCA
DNA 2: TGACTGGAGTTCAGACGTGTGCTCTTCCGATCTCATGACCTGGTCCTGCCAGAAGTTTCCTTGAACAGTGCGTACTGAGCACTAGATAGC
RNA: AAUUUCUACUCUUGUAGAUAGGAAACUUCUGGCAGGACC
B4: TTGA (dsDNA)
DNA 1: GCTATCTAGTGCTCAGTACGCACTGTTGAAGGAAACTTCTGGCAGGACCAGGTCATGAGATCGGAAGAGCACACGTCTGAACTCCAGTCA
DNA 2: TGACTGGAGTTCAGACGTGTGCTCTTCCGATCTCATGACCTGGTCCTGCCAGAAGTTTCCTTCAACAGTGCGTACTGAGCACTAGATAGC
RNA: AAUUUCUACUCUUGUAGAUAGGAAACUUCUGGCAGGACC
B5: TTTC (dsDNA)
DNA 1: GCTATCTAGTGCTCAGTACGCACTGTTTCAGGAAACTTCTGGCAGGACCAGGTCATGAGATCGGAAGAGCACACGTCTGAACTCCAGTCA
DNA 2: TGACTGGAGTTCAGACGTGTGCTCTTCCGATCTCATGACCTGGTCCTGCCAGAAGTTTCCTGAAACAGTGCGTACTGAGCACTAGATAGC
RNA: AAUUUCUACUCUUGUAGAUAGGAAACUUCUGGCAGGACC
B6: TTAA (dsDNA)
DNA 1: GCTATCTAGTGCTCAGTACGCACTGTTAAAGGAAACTTCTGGCAGGACCAGGTCATGAGATCGGAAGAGCACACGTCTGAACTCCAGTCA
DNA 2: TGACTGGAGTTCAGACGTGTGCTCTTCCGATCTCATGACCTGGTCCTGCCAGAAGTTTCCTTTAACAGTGCGTACTGAGCACTAGATAGC
RNA: AAUUUCUACUCUUGUAGAUAGGAAACUUCUGGCAGGACC
B7: TTGC (dsDNA)
DNA 1: GCTATCTAGTGCTCAGTACGCACTGTTGCAGGAAACTTCTGGCAGGACCAGGTCATGAGATCGGAAGAGCACACGTCTGAACTCCAGTCA
DNA 2: TGACTGGAGTTCAGACGTGTGCTCTTCCGATCTCATGACCTGGTCCTGCCAGAAGTTTCCTGCAACAGTGCGTACTGAGCACTAGATAGC
RNA: AAUUUCUACUCUUGUAGAUAGGAAACUUCUGGCAGGACC
B8: TTCT (dsDNA)
DNA 1: GCTATCTAGTGCTCAGTACGCACTGTTCTAGGAAACTTCTGGCAGGACCAGGTCATGAGATCGGAAGAGCACACGTCTGAACTCCAGTCA
DNA 2: TGACTGGAGTTCAGACGTGTGCTCTTCCGATCTCATGACCTGGTCCTGCCAGAAGTTTCCTAGAACAGTGCGTACTGAGCACTAGATAGC
RNA: AAUUUCUACUCUUGUAGAUAGGAAACUUCUGGCAGGACC
B9: TCTG (dsDNA)
DNA 1: GCTATCTAGTGCTCAGTACGCACTGTCTGAGGAAACTTCTGGCAGGACCAGGTCATGAGATCGGAAGAGCACACGTCTGAACTCCAGTCA
DNA 2: TGACTGGAGTTCAGACGTGTGCTCTTCCGATCTCATGACCTGGTCCTGCCAGAAGTTTCCTCAGACAGTGCGTACTGAGCACTAGATAGC
RNA: AAUUUCUACUCUUGUAGAUAGGAAACUUCUGGCAGGACC
B10: TTTG (dsDNA)
DNA 1: GCTATCTAGTGCTCAGTACGCACTGTTTGAGGAAACTTCTGGCAGGACCAGGTCATGAGATCGGAAGAGCACACGTCTGAACTCCAGTCA
DNA 2: TGACTGGAGTTCAGACGTGTGCTCTTCCGATCTCATGACCTGGTCCTGCCAGAAGTTTCCTCAAACAGTGCGTACTGAGCACTAGATAGC
RNA: AAUUUCUACUCUUGUAGAUAGGAAACUUCUGGCAGGACC
B11: TGTC (dsDNA)
DNA 1: GCTATCTAGTGCTCAGTACGCACTGTGTCAGGAAACTTCTGGCAGGACCAGGTCATGAGATCGGAAGAGCACACGTCTGAACTCCAGTCA
DNA 2: TGACTGGAGTTCAGACGTGTGCTCTTCCGATCTCATGACCTGGTCCTGCCAGAAGTTTCCTGACACAGTGCGTACTGAGCACTAGATAGC
RNA: AAUUUCUACUCUUGUAGAUAGGAAACUUCUGGCAGGACC
B12: TGTA (dsDNA)
DNA 1: GCTATCTAGTGCTCAGTACGCACTGTGTAAGGAAACTTCTGGCAGGACCAGGTCATGAGATCGGAAGAGCACACGTCTGAACTCCAGTCA
DNA 2: TGACTGGAGTTCAGACGTGTGCTCTTCCGATCTCATGACCTGGTCCTGCCAGAAGTTTCCTTACACAGTGCGTACTGAGCACTAGATAGC
RNA: AAUUUCUACUCUUGUAGAUAGGAAACUUCUGGCAGGACC
B13: TTCC (dsDNA)
DNA 1: GCTATCTAGTGCTCAGTACGCACTGTTCCAGGAAACTTCTGGCAGGACCAGGTCATGAGATCGGAAGAGCACACGTCTGAACTCCAGTCA
DNA 2: TGACTGGAGTTCAGACGTGTGCTCTTCCGATCTCATGACCTGGTCCTGCCAGAAGTTTCCTGGAACAGTGCGTACTGAGCACTAGATAGC
RNA: AAUUUCUACUCUUGUAGAUAGGAAACUUCUGGCAGGACC

These binders were tested against dAsCas12a WT (Acidaminococcus sp., UniProt U2UMQ6 1-1307, D908A;E993A;D1235A) (assay: Spec-seq (native PAGE EMSA with sequencing of bound and unbound); 25 mM Tris-HCl pH 7.4, 150 mM KCl, 5 mM MgCl2, 10% glycerol, 1 mM DTT, 40 ng/uL salmon sperm DNA; 400 nM Cas12a, 480 nM crRNA, 50 nM library, 37 C 1 h; native P; high values mean tight binding). Conditions: not given.
Work on B1 yielded a binding signal of -5.94 lnKA.
For B2, the binding signal was -8.99 lnKA.
Binder B3 has a binding signal of -7.22 lnKA.
With B4 the binding signal was -8.14 lnKA.
Binder B5 has a binding signal of 0.0688 lnKA.
B6 was tested, and the binding signal was -8.61 lnKA.
B7 gave a binding signal of -8.28 lnKA.
For B8, the binding signal was -8.65 lnKA.
Binder B9 has a binding signal of -6.99 lnKA.
In the case of B10, the binding signal is reported as -1.4 lnKA.
For B11, the binding signal was -8.93 lnKA.
B12 was tested, and the binding signal was -7.99 lnKA.
B13 gave a binding signal of -7.28 lnKA.

The binders below were run against dAsCas12a Ultra (Acidaminococcus sp., UniProt U2UMQ6 1-1307, M537R;F870L;D908A;E993A;D1235A) (assay: Spec-seq (native PAGE EMSA with sequencing of bound and unbound); 25 mM Tris-HCl pH 7.4, 150 mM KCl, 5 mM MgCl2, 10% glycerol, 1 mM DTT, 40 ng/uL salmon sperm DNA; 400 nM Cas12a, 480 nM crRNA, 50 nM library, 37 C 1 h; native PAGE at room temperature; high values mean tight binding). Conditions: protein: recombinant.
B1 was tested, and the binding signal was -3.61 lnKA.
For B2, the binding signal was -7.13 lnKA.
Work on B3 yielded a binding signal of -4.73 lnKA.
For B4, the binding signal was -6.6 lnKA.
With B5 the binding signal was -0.0656 lnKA.
In the case of B6, the binding signal is reported as -7.33 lnKA.
Binder B7 has a binding signal of -6.02 lnKA.
B8 showed a binding signal of -6.53 lnKA.
B9 was tested, and the binding signal was -4.53 lnKA.
For B10, the binding signal was -0.474 lnKA.
In the case of B11, the binding signal is reported as -7.57 lnKA.
B12 gave a binding signal of -6.4 lnKA.
For B13, the binding signal was -4.81 lnKA.

The binders below were run against dAsCas12a E174R (Acidaminococcus sp., UniProt U2UMQ6 1-1307, E174R;D908A;E993A;D1235A) in the same assay as above. Conditions: protein: recombinant.
With B1 the binding signal was -3.18 lnKA.
B2 was tested, and the binding signal was -6.79 lnKA.
For B3, the binding signal was -3.99 lnKA.
With B4 the binding signal was -7.49 lnKA.
B5 showed a binding signal of -0.339 lnKA.
In the case of B6, the binding signal is reported as -7.28 lnKA.
Binder B7 has a binding signal of -6.51 lnKA.
With B8 the binding signal was -6.23 lnKA.
B9 was tested, and the binding signal was -4.57 lnKA.
With B10 the binding signal was -0.628 lnKA.
In the case of B11, the binding signal is reported as -7.56 lnKA.
Binder B12 has a binding signal of -6.64 lnKA.
B13 was tested, and the binding signal was -4.78 lnKA.

These binders were tested against dAsCas12a S542R (Acidaminococcus sp., UniProt U2UMQ6 1-1307, S542R;D908A;E993A;D1235A) in the same assay as above. Conditions: protein: recombinant.
B1 showed a binding signal of -4.47 lnKA.
In the case of B2, the binding signal is reported as -6.51 lnKA.
With B3 the binding signal was -1.85 lnKA.
In the case of B4, the binding signal is reported as -6.46 lnKA.
For B5, the binding signal was -0.143 lnKA.
Work on B6 yielded a binding signal of -6.82 lnKA.
With B7 the binding signal was -6.74 lnKA.
B8 was tested, and the binding signal was -3.26 lnKA.
B9 showed a binding signal of -5.38 lnKA.
For B10, the binding signal was -0.333 lnKA.
B11 showed a binding signal of -7.52 lnKA.
B12 gave a binding signal of -6.54 lnKA.
B13 was tested, and the binding signal was -1.16 lnKA.

The binders below were run against dAsCas12a K548R (Acidaminococcus sp., UniProt U2UMQ6 1-1307, K548R;D908A;E993A;D1235A) in the same assay as above. Conditions: protein: recombinant.
B1 showed a binding signal of -8.65 lnKA.
B2 showed a binding signal of -8.18 lnKA.
B3 showed a binding signal of -6.86 lnKA.
For B4, the binding signal was -8.53 lnKA.
Binder B5 has a binding signal of 0.462 lnKA.
B6 gave a binding signal of -8.66 lnKA.
For B7, the binding signal was -7.43 lnKA.
B8 gave a binding signal of -8.32 lnKA.
B10 gave a binding signal of -0.458 lnKA.
In the case of B11, the binding signal is reported as -6.58 lnKA.
B12 gave a binding signal of -7.23 lnKA.
B13 showed a binding signal of -6.53 lnKA.

What follows are binders tested against d-enCas12a (Acidaminococcus sp., UniProt U2UMQ6 1-1307, E174R;S542R;K548R;D908A;E993A;D1235A) in the same assay as above. Conditions: protein: recombinant.
In the case of B1, the binding signal is reported as -3.15 lnKA.
For B2, the binding signal was -1.59 lnKA.
B3 was tested, and the binding signal was -0.506 lnKA.
In the case of B4, the binding signal is reported as -4.32 lnKA.
B5 gave a binding signal of 0.00167 lnKA.
B6 showed a binding signal of -3.79 lnKA.
For B7, the binding signal was -2.75 lnKA.
Work on B8 yielded a binding signal of -0.829 lnKA.
With B9 the binding signal was -4.86 lnKA.
With B10 the binding signal was -0.151 lnKA.
In the case of B11, the binding signal is reported as -0.999 lnKA.
B12 was tested, and the binding signal was -0.876 lnKA.
Binder B13 has a binding signal of -0.274 lnKA.

These binders were tested against d-enCas12a-Ultra (Acidaminococcus sp., UniProt U2UMQ6 1-1307, E174R;S542R;K548R;M537R;F870L;D908A;E993A;D1235A) in the same assay as above. Conditions: protein: recombinant.
In the case of B1, the binding signal is reported as -0.761 lnKA.
B2 was tested, and the binding signal was -0.507 lnKA.
With B3 the binding signal was -0.166 lnKA.
B4 was tested, and the binding signal was -2.04 lnKA.
B5 gave a binding signal of 0.033 lnKA.
B6 showed a binding signal of -1.68 lnKA.
B7 was tested, and the binding signal was -0.707 lnKA.
For B8, the binding signal was -0.251 lnKA.
Work on B9 yielded a binding signal of -1.79 lnKA.
Binder B10 has a binding signal of -0.067 lnKA.
With B11 the binding signal was -0.323 lnKA.
B12 was tested, and the binding signal was -0.296 lnKA.
Binder B13 has a binding signal of -0.0946 lnKA.

Source: publication PMC8222333, “AsCas12a ultra nuclease facilitates the rapid generation of therapeutic cell medicines”
